Experimental data reported in PubChem BioAssay.

Test system: Lefty1
Experiment: Lefty1 protein binding to printed compounds – biochemical, small-molecule microarray, 635/667 nm fluorescence, primary screen (AID 1139)
Settings: fluorescence 635/667, higher = more signal

SMILES | composite z-score
C=C(/C(=C/C[C@H](OC(C)=O)c1ccc(OCCO)cc1)c1cc(C(=O)OC)ccc1OC)C(C)C | 1.55
COCCCNC(=O)[C@@]1(Sc2ccc(C)cc2)CC(=O)N(Cc2ccccc2Cl)[C@@H]1c1ccc(CO)cc1 | 1.13
O=C(O)[C@H](Cc1ccccc1)n1cc(-c2ccccc2)nn1 | 0.206
CC(C)[Si](C#CCCCC#N)(Oc1ccccc1Br)C(C)C | 0.55
C=CC1c2cc(O)c(OC)cc2CCN1Cc1cccc(OC(F)(F)F)c1 (configuration not stated) | -0.145
O=C1OCCC=C[C@H]2OC34C=CCN(Cn5nnc6ccccc65)C(=O)[C@H]3N(CCO)C(=O)[C@@H]4C12 (some centres not stated) | -1.31
CC(C)[Si](C#C[Si](C(C)C)(C(C)C)C(C)C)(O[C@H](C)c1cn(Cc2ccccc2)nn1)C(C)C | 0.56
